Experimental data reported in PubChem BioAssay AID651599 (National Center for Advancing Translational Sciences (NCATS), 2012).
Inconclusive results are not listed. Activity calls are given as the source filed them. Calls follow the shape of the dose curve; as a rule, active = well fitted inhibition curve with a large enough effect; inconclusive = small, poorly fitted or top-dose-only effect; inactive = no such curve, though single readings can be large or run the other way.

Target: Tumor susceptibility gene 101 protein (Homo sapiens) (UniProt Q99816)
Test: qHTS Assay for Iinhibitors of HIV-1 Budding by Blocking the Interaction of PTAP/TSG101: Hit Validation in TR assay
Conditions: Tsg101 binding domain + Texas Red-labeled PTAP peptide, fluorescence polarization, 20 min; series mostly up to 57.5 µM
Outline: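 Texas Red-PTAP peptide (50 nM) binding to Tsg101 binding domain (10 uM), both final, in pH 7.5 HEPES buffer, read as polarization after 20 min at room temperature; compounds pinned before peptide addition.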

Tumor susceptibility gene 101 protein (Homo sapiens), sequence (Q99816 whole entry, looked up): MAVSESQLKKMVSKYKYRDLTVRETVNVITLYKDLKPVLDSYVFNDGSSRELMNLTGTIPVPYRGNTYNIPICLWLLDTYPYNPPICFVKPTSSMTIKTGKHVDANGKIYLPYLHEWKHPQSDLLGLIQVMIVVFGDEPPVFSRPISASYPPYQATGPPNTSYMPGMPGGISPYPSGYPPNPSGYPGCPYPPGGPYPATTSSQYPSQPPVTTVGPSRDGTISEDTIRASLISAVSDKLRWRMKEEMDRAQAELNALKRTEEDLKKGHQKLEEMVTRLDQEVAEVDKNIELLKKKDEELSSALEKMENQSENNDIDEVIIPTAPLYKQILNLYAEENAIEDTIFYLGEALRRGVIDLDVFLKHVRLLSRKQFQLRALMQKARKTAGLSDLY

Potency, inactive:
CNc1c2cccc(C)c2nc2c(C(=O)NCCN(C)C)cccc12
O=C(NCc1cccc(F)c1)c1cccc2c1C(=O)c1ccc(N3CCC(Cc4ccccc4)CC3)cc1S2(=O)=O
CCOC(=O)c1cnc2ccc(OC)cc2c1Nc1ccc(N2CCN(C)CC2)cc1
CCOc1ccc2nc3cc(NCc4ccc(OC)cc4)ccc3c(N)c2c1
Oc1ccc2ccccc2c1-c1sc(Nc2ccccc2)n[n+]1-c1ccc(F)cc1
CC(=O)c1ccc2c(c1)c(C#N)c1ccccc1[n+]2[O-]
CCCN1CCCc2cc(CN)ccc21
Cc1cc(NS(=O)(=O)c2ccc(NC(=O)COc3c(C)cc(Br)cc3C)cc2)no1
Cc1ccc(C2C3CN(C(C)C)CC=C3C(C#N)=C(N)C2(C#N)C#N)cc1 (configuration not stated)
C/C(O)=c1/ccc2cccc3nc(C)nc1c23
O=C1/C(=C\c2ccc(-c3ccccc3Cl)o2)SC(=S)N1CC1CCCO1 (configuration not stated)
O=c1oc2ccccc2nc1/C=C(\O)c1ccc(Br)cc1
C[C@H](O)C(=O)C1=Nc2c(nc(N)[nH]c2=O)NC1
Cc1cc2nc3c(=O)[nH]c(=O)[nH]c3nc2c([N+](=O)[O-])c1N
O=C(NC1CCCCC1)c1cccc2c1C(=O)c1ccc(N3CCC(Cc4ccccc4)CC3)cc1S2(=O)=O
CC1(C)CC(=O)C2=C(C1)OC(N)=C(C#N)[C@@H]2c1ccccc1[N+](=O)[O-]
O=C(CN1C(=O)NC(Cc2c[nH]c3ccccc23)C1=O)Nc1ccccc1C(F)(F)F (configuration not stated)
